A short description of experiment [1]: optical density shifts of acrAB sulA E. coli – strain DRC41, OD650, 48 h, E. coli filamentation inducer project, primary screen (AID 1152).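 Further: E. coli MC1000 strain DRC41 lacking acrAB efflux pump and sulA.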 The settings on record: higher = more signal, called active from +8 up or from −8 down.
The nature of experiment [2]: probe aLefty1 binding on compound microarray – biochemical, small-molecule microarray, 635/667 nm fluorescence, primary screen (AID 1153).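 Further: score merges spot fluorescence with signal-to-noise ratio from the scanned slide images.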 The following applies: higher = more signal.
The nature of experiment [3]: plasmodial surface anion channel blockers, osmotic lysis – cell-based, P. falciparum Indochina, OD700, 1 h, primary screen (AID 1154). The settings on record: P. falciparum Indochina infected RBC osmotic lysis, higher = more signal, called active from +8 up or from −8 down.
A short description of experiment [4]: plasmodial surface anion channel blockers, osmotic lysis – cell-based, P. falciparum Indochina, OD700, 2 h, primary screen (AID 1155).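 Further: lysis reports solute entry through the parasite surface anion channel PSAC.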 The following applies: P. falciparum Indochina infected erythrocytes, higher = more signal, called active from +8 up or from −8 down.
The nature of experiment [5]: changes in parasitized red cell lysis, either direction – P. falciparum Indochina, OD700, 3 h, PSAC antagonist project, primary screen (AID 1156). The settings on record: P. falciparum-infected erythrocytes, osmotic lysis, higher = more signal, called active from +8 up or from −8 down.
Experiment [6] is described as follows: plasmodial surface anion channel blockers, osmotic lysis – cell-based, P. falciparum Indochina, OD700, 18 h, primary screen (AID 1157). The settings on record: P. falciparum Indochina infected erythrocytes, osmotic lysis OD700, 18 h; higher = more signal, called active from +8 up or from −8 down.
The nature of experiment [7]: S6 kinase pathway phospho-S6 level changes – cell-based, A549, cytoblot, luminescence, serum-stimulated, primary screen (AID 1158).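 Further: serum-stimulated A549 lung adenocarcinoma cells; signal is phosphorylated S6 detected by cytoblot immunostaining with HRP secondary.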 The settings on record: 5 h, higher = more signal.
Experiment [8] addresses NADPH oxidase 2 (Homo sapiens) (UniProt P04839). Kind of experiment: compounds shifting NOX2 Amplex Red fluorescence – cell-based, HEK293-NOX2, PMA-stimulated, NOX inhibitor project, primary screen (AID 1159). Further: test concentration not given here. The following applies: 45 min, higher = more signal, called active from +8 up or from −8 down.
Experiment [9] deals with NADPH oxidase 4 (Homo sapiens) (UniProt Q9NPH5). Put plainly: compounds shifting NOX4 Amplex Red fluorescence – cell-based, HEK293-NOX4, tetracycline-induced, NOX inhibitor project, primary screen (AID 1160). The settings on record: HEK293-NOX4, Amplex Red H2O2 fluorescence, 45 min; higher = more signal, called active from +8 up or from −8 down.
Sequence of NADPH oxidase 4 (Homo sapiens) (Q9NPH5 whole entry, looked up): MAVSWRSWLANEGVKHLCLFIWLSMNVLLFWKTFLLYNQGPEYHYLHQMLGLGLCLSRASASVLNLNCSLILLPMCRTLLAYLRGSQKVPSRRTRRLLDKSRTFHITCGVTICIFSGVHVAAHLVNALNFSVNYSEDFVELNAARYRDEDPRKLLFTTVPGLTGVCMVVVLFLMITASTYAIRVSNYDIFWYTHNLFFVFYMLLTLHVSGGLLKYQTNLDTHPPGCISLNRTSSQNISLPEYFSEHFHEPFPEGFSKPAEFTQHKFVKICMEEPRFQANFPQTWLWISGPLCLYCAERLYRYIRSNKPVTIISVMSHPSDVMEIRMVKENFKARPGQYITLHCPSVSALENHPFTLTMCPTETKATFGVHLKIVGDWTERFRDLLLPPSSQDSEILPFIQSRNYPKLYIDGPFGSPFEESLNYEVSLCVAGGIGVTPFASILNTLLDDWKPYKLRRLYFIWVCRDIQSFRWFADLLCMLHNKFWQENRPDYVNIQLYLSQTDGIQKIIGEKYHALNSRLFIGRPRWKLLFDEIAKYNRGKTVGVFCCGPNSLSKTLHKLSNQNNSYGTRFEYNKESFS
In experiment [10] the target is NADPH oxidase 5 (Homo sapiens) (UniProt Q96PH1). Put plainly: compounds shifting NOX5 Amplex Red fluorescence – cell-based, HEK293-NOX5, NOX inhibitor project, primary screen (AID 1161). The following applies: HEK293-NOX5, ionomycin, 45 min, higher = more signal.
Sequence of NADPH oxidase 5 (Homo sapiens) (Q96PH1 whole entry, looked up): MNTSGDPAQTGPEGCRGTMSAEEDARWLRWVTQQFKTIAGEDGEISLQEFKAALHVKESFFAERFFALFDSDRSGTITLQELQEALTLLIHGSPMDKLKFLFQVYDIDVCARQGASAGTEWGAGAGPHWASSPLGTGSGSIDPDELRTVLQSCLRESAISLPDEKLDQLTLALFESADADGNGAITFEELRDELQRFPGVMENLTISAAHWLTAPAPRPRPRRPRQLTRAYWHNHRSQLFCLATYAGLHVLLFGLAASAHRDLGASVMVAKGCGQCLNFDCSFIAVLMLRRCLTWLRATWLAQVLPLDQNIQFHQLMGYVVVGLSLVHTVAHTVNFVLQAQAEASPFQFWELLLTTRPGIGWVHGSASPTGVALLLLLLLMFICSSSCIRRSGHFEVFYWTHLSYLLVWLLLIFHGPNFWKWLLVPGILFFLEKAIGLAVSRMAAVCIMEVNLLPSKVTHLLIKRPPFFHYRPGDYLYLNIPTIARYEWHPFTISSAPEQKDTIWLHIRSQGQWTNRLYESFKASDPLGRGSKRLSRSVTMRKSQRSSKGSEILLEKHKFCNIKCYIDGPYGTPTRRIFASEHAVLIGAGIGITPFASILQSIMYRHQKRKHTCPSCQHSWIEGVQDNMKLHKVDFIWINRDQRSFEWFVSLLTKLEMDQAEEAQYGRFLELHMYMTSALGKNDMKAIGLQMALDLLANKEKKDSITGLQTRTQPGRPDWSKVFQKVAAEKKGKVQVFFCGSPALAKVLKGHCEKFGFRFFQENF
The nature of experiment [11]: compound effects on lung adenocarcinoma cell viability – A549, calcein-AM fluorescence, 48 h, basal, profiling panel (AID 1162). Further: test concentration not given here. The settings on record: higher = more signal.
The nature of experiment [12]: compound effects on differentiated 3T3-L1 adipocyte viability – cell-based, 3T3-L1 adipocytes, calcein-AM fluorescence, 48 h, basal, profiling panel (AID 1163). Further: test concentration not given here. The following applies: 3T3-L1 adipocytes viability, higher = more signal.
Experiment [13] in a line: compound effects on hepatocellular carcinoma cell viability – HepG2, calcein-AM fluorescence, 48 h, basal, profiling panel (AID 1164). Further: test concentration not given here. The settings on record: higher = more signal.
A short description of experiment [14]: compound effects on multiple myeloma cell viability – MM1S, calcein-AM fluorescence, 48 h, basal, profiling panel (AID 1165).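 Further: viability of MM1S multiple myeloma cells under basal unstimulated conditions; test concentration not given here.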 The following applies: higher = more signal.
Experiment [15] is described as follows: calcein-AM signal in unstimulated myeloma cells – cell-based, calcein-AM fluorescence, 48 h, PK04 Diversity Set, profiling panel (AID 1166).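 Further: cells grown under basal conditions without added stimulus; test concentration not given here.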 The settings on record: RPMI8226 myeloma viability, higher = more signal.
Experiment [16] is described as follows: JC-1 mitochondrial signal, unstimulated HepG2 cells – cell-based, JC-1 fluorescence, 24 h, 100 nL compound, profiling panel (AID 1167). Further: test concentration not given here. The settings on record: HepG2 mitochondrial potential, higher = more signal.
Experiment [17] in a line: JC-1 mitochondrial signal, unstimulated adipocytes – cell-based, JC-1 fluorescence, 3T3-L1 adipocytes, 24 h, 100 nL compound, profiling panel (AID 1168). Further: test concentration not given here. The settings on record: JC-1 mitochondrial fluorescence, higher = more signal, called active from +8 up or from −8 down.
The nature of experiment [18]: JC-1 mitochondrial signal, unstimulated myeloma cells – cell-based, JC-1 fluorescence, RPMI8226, 24 h, 100 nL compound, profiling panel (AID 1169). Further: test concentration not given here. The settings on record: JC-1 mitochondrial potential fluorescence, higher = more signal.
Experiment [19] in a line: JC-1 mitochondrial signal, unstimulated MM1S myeloma – cell-based, JC-1 fluorescence, 24 h, 100 nL compound, profiling panel (AID 1170). Further: test concentration not given here. The following applies: MM1S mitochondrial potential, higher = more signal.
The nature of experiment [20]: resazurin metabolic signal in A549 cells – cell-based, resazurin fluorescence, 24 h, PK04 Diversity Set, profiling panel (AID 1171). Further: test concentration not given here. The following applies: A549 viability, higher = more signal, called active from +8 up or from −8 down.

Several values for one entry are separate records, joined by “and”; a condition that tells them apart may be missing. Identical values can stand only once. Activity calls are given as the source filed them.

Sequence of NADPH oxidase 2 (Homo sapiens) (P04839 whole entry, looked up): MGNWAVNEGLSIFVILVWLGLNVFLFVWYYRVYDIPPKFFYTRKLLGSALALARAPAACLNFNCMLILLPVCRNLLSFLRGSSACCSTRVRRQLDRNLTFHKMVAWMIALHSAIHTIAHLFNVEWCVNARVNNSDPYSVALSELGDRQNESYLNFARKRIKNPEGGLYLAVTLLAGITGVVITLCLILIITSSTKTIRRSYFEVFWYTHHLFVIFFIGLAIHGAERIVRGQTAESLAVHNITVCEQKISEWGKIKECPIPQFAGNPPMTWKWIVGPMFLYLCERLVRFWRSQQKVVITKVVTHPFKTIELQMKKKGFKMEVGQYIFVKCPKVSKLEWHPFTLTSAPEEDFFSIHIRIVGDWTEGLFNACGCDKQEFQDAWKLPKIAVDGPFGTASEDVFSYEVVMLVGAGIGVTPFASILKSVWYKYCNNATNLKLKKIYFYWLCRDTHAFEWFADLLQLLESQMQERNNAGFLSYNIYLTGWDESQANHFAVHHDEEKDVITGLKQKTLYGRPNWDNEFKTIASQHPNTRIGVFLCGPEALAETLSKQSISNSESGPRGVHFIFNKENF

Turning to `C=CCN(C(=O)C1N(CCCCCCO)C(=O)C2C(C(=O)O)C3C=CC21O3)C(C)(C)C` (stereo not given), the z-score in [1] is -0.32 (inactive) and -0.471 (inactive); in [3] it was 0.203 (inactive) and 0.288 (inactive); in experiment [4] it was 0.357 (inactive) and -0.387 (inactive); in experiment [5], -0.395 (inactive) and -0.274 (inactive); in [6], -0.28 (inactive) and -0.404 (inactive); in experiment [7], 0.473 and -0.117. Moreover, the z-score was 0.93 (inactive) and 0.763 (inactive) in experiment [8]; -0.0347 (inactive) and 0.143 (inactive) in experiment [9]; 0.588 and 1.41 in experiment [10]; 0.698 and -0.443 in experiment [11]; -0.356 and -0.171 in experiment [12]; 0.159 and 0.187 in experiment [13]. In addition, the z-score is 0.576 and 0.13 in experiment [14]; -0.566 and -0.866 in [15]; -0.872 and -0.997 in experiment [16]; -0.373 (inactive) and 0.302 (inactive) in experiment [17]; 0.186 and 0.699 in experiment [18]; 1.29 and 0.193 in experiment [19]. Also, the z-score in [20] is -0.0791 (inactive) and -0.385 (inactive). Also, the composite z-score in experiment [2] was -0.0573 and 0.0451.
`CCN1C(=O)[C@H]2[C@H]3[C@H](O)[C@H](O)CC(=NOC)[C@@H]3CC[C@H]2C1=O`: the z-score was -0.589 (inactive) in experiment [1]; 0.637 (inactive) in [3]; 0.628 (inactive) in experiment [4]; 0.47 (inactive) in experiment [5]; 0.269 (inactive) in [6]; 0.815 in experiment [7]. Further, the z-score was -0.0884 (inactive) in [8]; 0.545 (inactive) in experiment [9]; -0.274 in experiment [10]; 0.357 in [11]; -0.344 in experiment [12]; -0.0225 in [13]. Besides, the z-score in experiment [14] is -0.106; in experiment [15], 0.887; in experiment [16] it was 0.459; in [17] it was 1.7 (inactive); in experiment [18], 0.0805; in [19], -0.218. Also, the z-score in [20] was -0.562 (inactive). Further, the composite z-score in [2] was -0.0654.
Take `O=c1n(-c2ccccc2)c(=O)n2n1CC[C@@H]1C(=NOC[C@@H](O)COCc3ccco3)[C@H]3O[C@H]3[C@@H](O)[C@@H]12`: the z-score in experiment [1] is -1.09 (inactive) and -0.282 (inactive); in experiment [3], 1.17 (inactive) and 0.288 (inactive); in experiment [4], -0.603 (inactive) and 0.191 (inactive); in experiment [5], 1.74 (inactive) and 0.238 (inactive); in [6], -2.3 (inactive) and 0.0983 (inactive); in [7], 0.473 and -0.975. Besides, the z-score in experiment [8] is 1.06 (inactive) and 0.176 (inactive); in experiment [9], 0.113 (inactive) and -2.01 (inactive); in experiment [10], 1.33 and -0.41; in [11], -1.18 and 0.202; in experiment [12], 0.581 and -0.304; in [13] it was -0.0728 and -0.713. Moreover, the z-score in experiment [14] was 0.256 and -0.207; in experiment [15], -0.246 and -0.624; in experiment [16], -0.16 and -1.1; in [17] it was 0.127 (inactive) and -1.22 (inactive); in [18], -0.135 and 0.0289; in [19], 0.181 and -0.00804. The z-score in experiment [20] was -1.03 (inactive) and -0.872 (inactive). Further, in [2], the composite z-score is -0.0464 and -0.0626.
In the case of `CC(CO)N1C(=O)[C@@H]2C3C(=O)OCCC=C[C@H]3OC23C=CCN(CCN2CCOCC2)C(=O)[C@@H]13` (stereo not given in full), the z-score is -0.671 (inactive) and -0.55 (inactive) in [1]; 0.0695 (inactive) and 6.53 (inactive) in experiment [3]; 0.573 (inactive) and 1.15 (inactive) in experiment [4]; 0.727 (inactive) and 0.906 (inactive) in experiment [5]; 0.138 (inactive) and 0.21 (inactive) in experiment [6]; -0.38 and -0.0957 in experiment [7]. In addition, the z-score in experiment [8] is 1.08 (inactive) and 1 (inactive); in [9] it was 0.376 (inactive) and 0.0486 (inactive); in experiment [10], 1.25 and 2.04; in experiment [11], -0.438 and -0.439; in experiment [12], -0.465 and 0.0431; in experiment [13] it was -1.36 and -0.421. The z-score is 0.19 and 0.248 in [14]; -0.174 and -0.382 in experiment [15]; -0.41 and -1.09 in experiment [16]; -0.189 (inactive) and -0.818 (inactive) in experiment [17]; -0.00565 and 0.13 in experiment [18]; -0.137 and -0.0991 in experiment [19]. In addition, in experiment [20], the z-score was -0.298 (inactive) and 0.141 (inactive). Also, in [2], the composite z-score is -0.181 and 0.476.
In the case of `Cc1ccc(S(=O)(=O)OC[C@@H]2CN3[C@@H](CC[C@@H](C)[C@@H]3c3ccc(Br)cc3)C(=O)O2)cc1`, the z-score in [1] is 0.0029 (inactive) and -0.348 (inactive); in [3], 2.52 (inactive) and 4.44 (inactive); in experiment [4], 0.0068 (inactive) and 1.78 (inactive); in experiment [5], -0.414 (inactive) and 0.812 (inactive); in experiment [6], -0.0954 (inactive) and 0.932 (inactive); in experiment [7], -0.834 and 0.119. Also, the z-score was 1.24 (inactive) and 0.787 (inactive) in experiment [8]; 0.37 (inactive) and -0.0143 (inactive) in experiment [9]; 0.0798 and 0.702 in experiment [10]; -0.251 and 0.0448 in [11]; 0.0273 and 0.503 in experiment [12]; 0.462 and 0.028 in experiment [13]. Also, the z-score in [14] is -0.644 and 0.185; in [15] it was -0.341 and -0.294; in experiment [16] it was -0.735 and 0.438; in experiment [17] it was -0.303 (inactive) and 0.303 (inactive); in [18] it was -0.883 and -0.68; in experiment [19], 0.925 and 0.523. Also, in experiment [20], the z-score was -0.474 (inactive) and 0.371 (inactive). Further, the composite z-score in experiment [2] was -0.134 and -0.144.
With `C=CCN(CCCC)C(=O)C1N(c2ccc(CCO)cc2)C(=O)C2C(C(=O)O)C3C=CC21O3` (stereo not given), the z-score in experiment [1] was 0.516 (inactive) and 1.32 (inactive); in experiment [3] it was -0.245 (inactive) and 0.903 (inactive); in experiment [4], -0.186 (inactive) and -0.13 (inactive); in [5], -0.874 (inactive) and -0.244 (inactive); in experiment [6], 0.113 (inactive) and -0.183 (inactive); in [7], 0.799 and -0.202. In addition, the z-score in experiment [8] is -0.212 (inactive) and 1.49 (inactive); in experiment [9], 0.0383 (inactive) and -1.09 (inactive); in [10], -0.437 and 0.534; in experiment [11], -0.635 and 0.444; in experiment [12], 0.79 and 0.378; in [13], -0.97 and -0.116. Besides, the z-score is 0.853 and 1.11 in experiment [14]; -0.0527 and 0.0382 in experiment [15]; -0.63 and 0.869 in experiment [16]; -0.915 (inactive) and 1.18 (inactive) in [17]; 0.16 and 0.0627 in [18]; 0.748 and 1.93 in [19]. Moreover, the z-score in [20] is -0.223 (inactive) and -0.442 (inactive). For the same molecule, the composite z-score in experiment [2] is -0.103 and 0.778.

(Values after PubChem BioAssay.)
